# About 7,900 targets were measured; listed, in parts, are those with a hit and a random draw of the rest. About 0.6% of all pairs of compound and target were hits. Unmarked numbers belong to inactive results.
# Compound: CC(C)N(C[C@H]1O[C@@H](n2cnc3c(N)ncnc32)[C@H](O)[C@@H]1O)[C@H]1C[C@@H](CCc2nc3cc(C(C)(C)C)ccc3[nH]2)C1 [pinometostat]
# Test: log2 fold change, soluble protein after heating vs DMSO (PISA); higher = thermal stabilisation; K562 cells, 10 uM, 30 min; active = over 0.2 and 3.5 SD of the protein, either way, in both replicates (recomputed)
# Method in brief: (§1)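 Quantification of soluble protein used TMTpro 16plex LC-MS/MS, with channel sums equalised. Samples were the supernatant after 21,000xg for 90 min of pooled aliquots from K562 cells (2×10^6 cells/mL) treated with 10 μM compound for 30 min, heated for 3 min over 48°C-58°C, and extracted in PBS with 0.5% NP-40 at 4°C. Values, from duplicates, describe thermal stability against control samples on a log2 fold-change scale.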
# Sequence of UniProt Q8IWZ8 (Q8IWZ8 whole entry, looked up): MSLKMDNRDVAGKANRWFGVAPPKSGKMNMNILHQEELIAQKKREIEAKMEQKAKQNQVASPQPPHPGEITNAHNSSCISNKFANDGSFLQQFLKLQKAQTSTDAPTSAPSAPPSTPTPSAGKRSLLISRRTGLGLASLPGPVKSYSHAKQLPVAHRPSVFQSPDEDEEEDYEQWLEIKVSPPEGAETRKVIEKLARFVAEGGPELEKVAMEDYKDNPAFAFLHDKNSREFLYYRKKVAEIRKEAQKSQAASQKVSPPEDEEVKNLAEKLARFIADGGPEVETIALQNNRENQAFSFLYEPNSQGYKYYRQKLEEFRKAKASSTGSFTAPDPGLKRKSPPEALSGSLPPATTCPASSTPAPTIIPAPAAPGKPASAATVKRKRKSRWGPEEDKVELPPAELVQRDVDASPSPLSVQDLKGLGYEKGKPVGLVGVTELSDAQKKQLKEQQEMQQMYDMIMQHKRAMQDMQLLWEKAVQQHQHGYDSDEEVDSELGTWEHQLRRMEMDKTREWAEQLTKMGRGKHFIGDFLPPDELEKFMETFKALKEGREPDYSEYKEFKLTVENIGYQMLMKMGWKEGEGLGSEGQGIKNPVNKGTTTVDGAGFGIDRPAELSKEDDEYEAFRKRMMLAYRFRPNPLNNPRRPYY
# Sequence of UniProt P31641 (P31641 whole entry, looked up): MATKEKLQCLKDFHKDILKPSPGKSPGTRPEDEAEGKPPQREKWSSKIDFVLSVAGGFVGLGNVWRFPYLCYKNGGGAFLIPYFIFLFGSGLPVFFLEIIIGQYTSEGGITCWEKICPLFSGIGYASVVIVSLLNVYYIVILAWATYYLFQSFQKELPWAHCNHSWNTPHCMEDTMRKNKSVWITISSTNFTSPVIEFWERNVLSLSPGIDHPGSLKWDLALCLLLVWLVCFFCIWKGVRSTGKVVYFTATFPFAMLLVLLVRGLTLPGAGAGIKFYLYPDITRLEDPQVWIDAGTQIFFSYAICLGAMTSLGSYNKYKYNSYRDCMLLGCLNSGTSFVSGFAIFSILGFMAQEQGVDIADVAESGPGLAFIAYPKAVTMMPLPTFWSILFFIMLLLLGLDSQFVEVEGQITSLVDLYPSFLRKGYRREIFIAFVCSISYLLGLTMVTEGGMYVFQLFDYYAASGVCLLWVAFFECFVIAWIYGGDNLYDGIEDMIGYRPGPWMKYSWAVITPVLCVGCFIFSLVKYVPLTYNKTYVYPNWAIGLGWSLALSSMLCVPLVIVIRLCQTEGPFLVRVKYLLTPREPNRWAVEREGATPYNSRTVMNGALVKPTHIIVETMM
# Sequence of UniProt Q658P3 (Q658P3 whole entry, looked up): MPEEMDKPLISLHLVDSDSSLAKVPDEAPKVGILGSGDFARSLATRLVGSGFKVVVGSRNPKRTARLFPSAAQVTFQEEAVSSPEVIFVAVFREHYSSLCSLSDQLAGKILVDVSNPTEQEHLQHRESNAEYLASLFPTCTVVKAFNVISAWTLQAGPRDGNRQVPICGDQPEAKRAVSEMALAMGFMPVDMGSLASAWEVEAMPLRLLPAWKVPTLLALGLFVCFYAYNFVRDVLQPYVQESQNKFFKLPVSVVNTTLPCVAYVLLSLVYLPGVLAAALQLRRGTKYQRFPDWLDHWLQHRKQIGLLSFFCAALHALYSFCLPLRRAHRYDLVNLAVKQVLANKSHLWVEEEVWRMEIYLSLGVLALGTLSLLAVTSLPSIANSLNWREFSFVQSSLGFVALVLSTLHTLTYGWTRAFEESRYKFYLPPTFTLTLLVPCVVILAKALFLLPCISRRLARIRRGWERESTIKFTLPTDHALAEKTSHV
# Sequence of UniProt Q9NQZ5 (Q9NQZ5 whole entry, looked up): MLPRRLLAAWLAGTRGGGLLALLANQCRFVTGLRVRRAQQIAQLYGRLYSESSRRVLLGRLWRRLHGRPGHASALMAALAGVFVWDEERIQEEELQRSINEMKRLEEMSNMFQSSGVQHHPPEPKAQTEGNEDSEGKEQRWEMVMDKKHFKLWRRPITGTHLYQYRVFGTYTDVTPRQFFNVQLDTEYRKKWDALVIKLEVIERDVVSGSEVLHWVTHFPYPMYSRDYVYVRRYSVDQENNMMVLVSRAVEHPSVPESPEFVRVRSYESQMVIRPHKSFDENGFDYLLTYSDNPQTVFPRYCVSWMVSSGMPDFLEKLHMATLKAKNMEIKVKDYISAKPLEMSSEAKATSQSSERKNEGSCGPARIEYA
# Sequence of UniProt O95149 (O95149 whole entry, looked up): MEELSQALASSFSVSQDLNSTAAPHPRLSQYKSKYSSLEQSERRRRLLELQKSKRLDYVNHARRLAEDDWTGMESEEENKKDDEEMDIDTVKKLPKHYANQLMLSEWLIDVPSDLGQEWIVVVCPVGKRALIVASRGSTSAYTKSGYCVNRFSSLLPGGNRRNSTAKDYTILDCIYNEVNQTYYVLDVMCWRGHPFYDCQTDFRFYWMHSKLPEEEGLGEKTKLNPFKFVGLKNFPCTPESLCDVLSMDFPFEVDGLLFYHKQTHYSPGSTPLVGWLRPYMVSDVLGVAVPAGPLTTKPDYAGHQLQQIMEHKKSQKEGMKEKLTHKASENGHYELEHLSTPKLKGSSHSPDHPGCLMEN
# Sequence of UniProt P56962 (P56962 whole entry, looked up): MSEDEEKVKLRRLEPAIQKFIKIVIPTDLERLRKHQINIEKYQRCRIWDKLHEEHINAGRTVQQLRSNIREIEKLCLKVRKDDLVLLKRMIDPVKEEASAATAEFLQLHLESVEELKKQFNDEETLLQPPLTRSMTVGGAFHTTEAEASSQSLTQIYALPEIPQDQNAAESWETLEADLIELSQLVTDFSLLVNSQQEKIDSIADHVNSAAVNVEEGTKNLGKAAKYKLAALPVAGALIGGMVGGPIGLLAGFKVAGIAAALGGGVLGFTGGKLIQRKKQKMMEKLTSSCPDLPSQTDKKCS
# Sequence of UniProt Q13043 (Q13043 whole entry, looked up): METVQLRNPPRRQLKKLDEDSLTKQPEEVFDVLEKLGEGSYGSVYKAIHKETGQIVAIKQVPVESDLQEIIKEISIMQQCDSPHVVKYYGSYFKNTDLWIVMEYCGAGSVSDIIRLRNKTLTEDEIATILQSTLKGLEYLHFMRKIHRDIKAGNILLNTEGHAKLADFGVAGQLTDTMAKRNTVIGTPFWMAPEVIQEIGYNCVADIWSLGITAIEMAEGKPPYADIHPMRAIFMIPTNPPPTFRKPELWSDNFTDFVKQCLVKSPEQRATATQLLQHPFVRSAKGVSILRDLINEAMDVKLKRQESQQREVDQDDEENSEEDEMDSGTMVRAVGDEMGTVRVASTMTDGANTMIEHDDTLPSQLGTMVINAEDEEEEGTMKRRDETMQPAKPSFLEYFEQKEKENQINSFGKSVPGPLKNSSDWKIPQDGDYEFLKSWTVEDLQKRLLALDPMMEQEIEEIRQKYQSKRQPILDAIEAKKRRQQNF
# Sequence of UniProt Q6XR72 (Q6XR72 whole entry, looked up): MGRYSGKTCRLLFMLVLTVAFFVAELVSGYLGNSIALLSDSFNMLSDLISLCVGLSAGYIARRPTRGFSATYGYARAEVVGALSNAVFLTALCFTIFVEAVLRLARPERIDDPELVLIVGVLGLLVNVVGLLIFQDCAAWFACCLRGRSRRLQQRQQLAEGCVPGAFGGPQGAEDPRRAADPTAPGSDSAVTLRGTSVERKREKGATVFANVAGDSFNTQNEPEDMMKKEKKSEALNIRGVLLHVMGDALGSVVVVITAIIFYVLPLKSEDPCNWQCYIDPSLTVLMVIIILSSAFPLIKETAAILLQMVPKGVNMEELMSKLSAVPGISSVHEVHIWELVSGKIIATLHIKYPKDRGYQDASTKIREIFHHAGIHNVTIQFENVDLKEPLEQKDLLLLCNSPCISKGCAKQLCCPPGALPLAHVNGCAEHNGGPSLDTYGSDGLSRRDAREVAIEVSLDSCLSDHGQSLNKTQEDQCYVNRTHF
# Sequence of UniProt Q9Y2H1 (Q9Y2H1 whole entry, looked up): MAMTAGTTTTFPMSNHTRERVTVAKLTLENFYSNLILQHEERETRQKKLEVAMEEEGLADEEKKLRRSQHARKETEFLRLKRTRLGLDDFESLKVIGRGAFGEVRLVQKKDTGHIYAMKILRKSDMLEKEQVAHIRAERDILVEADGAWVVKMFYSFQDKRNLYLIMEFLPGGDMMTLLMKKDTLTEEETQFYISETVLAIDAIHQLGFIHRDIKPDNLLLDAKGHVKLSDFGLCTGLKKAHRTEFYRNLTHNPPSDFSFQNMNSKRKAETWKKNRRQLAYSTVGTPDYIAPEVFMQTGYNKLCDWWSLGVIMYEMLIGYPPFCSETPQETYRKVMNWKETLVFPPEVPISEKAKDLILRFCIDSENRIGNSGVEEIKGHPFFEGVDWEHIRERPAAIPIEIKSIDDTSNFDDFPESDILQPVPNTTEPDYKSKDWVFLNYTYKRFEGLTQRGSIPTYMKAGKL
# Sequence of UniProt Q15005 (Q15005 whole entry, looked up): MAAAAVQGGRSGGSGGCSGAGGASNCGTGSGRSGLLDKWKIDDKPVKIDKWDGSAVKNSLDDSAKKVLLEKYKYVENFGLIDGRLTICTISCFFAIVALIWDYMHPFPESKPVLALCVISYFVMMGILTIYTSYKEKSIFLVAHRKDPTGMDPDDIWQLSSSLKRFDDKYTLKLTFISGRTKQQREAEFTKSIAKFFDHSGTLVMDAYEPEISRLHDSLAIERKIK
# Sequence of UniProt O75663 (O75663 whole entry, looked up): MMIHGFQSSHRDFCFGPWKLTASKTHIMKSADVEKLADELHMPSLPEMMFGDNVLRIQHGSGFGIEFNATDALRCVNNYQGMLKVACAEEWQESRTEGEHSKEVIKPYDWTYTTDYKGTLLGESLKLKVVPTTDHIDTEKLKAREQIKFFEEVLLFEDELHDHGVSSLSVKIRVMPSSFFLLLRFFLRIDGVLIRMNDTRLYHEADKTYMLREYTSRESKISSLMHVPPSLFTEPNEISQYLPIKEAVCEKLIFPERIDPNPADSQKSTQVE
# Sequence of UniProt Q01130 (Q01130 whole entry, looked up): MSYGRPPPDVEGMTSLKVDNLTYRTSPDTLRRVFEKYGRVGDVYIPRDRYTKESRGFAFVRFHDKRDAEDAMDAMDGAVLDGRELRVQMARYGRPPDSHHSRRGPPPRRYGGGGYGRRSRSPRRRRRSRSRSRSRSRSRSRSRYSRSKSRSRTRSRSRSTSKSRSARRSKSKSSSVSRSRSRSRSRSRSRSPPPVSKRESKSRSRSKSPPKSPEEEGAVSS
row,Target,log2 fold change
1,SPPL2B (UniProt Q8TCT7),-0.032
2,STK4 (UniProt Q13043),0.008
3,SMG1 (UniProt Q96Q15),-0.06
4,STK38L (UniProt Q9Y2H1),0.051
5,TGFBRAP1 (UniProt Q8WUH2),0.046
6,SLC9A6 isoform 2 (UniProt Q92581),0.083
7,SLC35A1 (UniProt P78382),-0.055
8,TFR2 (UniProt Q9UP52),0.02
9,TERF2IP (UniProt Q9NYB0),0.024
10,SUGP1 (UniProt Q8IWZ8),-0.017
11,SURF1 (UniProt Q15526),-0.044
12,STARD7 (UniProt Q9NQZ5),-0.009
13,STEAP3 isoform 2 (UniProt Q658P3),0.043
14,ST6GAL1 (UniProt P15907),0.024
15,SPIRE1 (UniProt Q08AE8),-0.006
16,SLC27A1 (UniProt Q6PCB7),-0.034
17,SPG21 (UniProt Q9NZD8),0.019
18,SRP72 (UniProt O76094),0.205
19,SLC38A7 (UniProt Q9NVC3),0.033

row,Target,log2 fold change
1,SLK isoform 2 (UniProt Q9H2G2),0.022
2,TIPRL (UniProt O75663),-0.015
3,STX17 (UniProt P56962),0.006
4,STIM1 (UniProt Q13586),-0.011
5,SLC30A10 (UniProt Q6XR72),-0.032
6,STK25 (UniProt O00506),0.034
7,SNUPN (UniProt O95149),0.07
8,SLC7A6 (UniProt Q92536),-0.068
9,SMAD9 (UniProt O15198),0.024
10,TJP2 isoform 7 (UniProt Q9UDY2),0.003
11,SLC30A7 (UniProt Q8NEW0),-0.007
12,STOM (UniProt P27105),0.028
13,STAT5B (UniProt P51692),-0.095
14,SPCS2 (UniProt Q15005),-0.062
15,SMAP2 (UniProt Q8WU79),0.015
16,TIAL1 isoform 2 (UniProt Q01085),-0.039
17,STAT6 (UniProt P42226),0.11
18,SLC6A6 (UniProt P31641),-0.071
19,SRSF2 (UniProt Q01130),0.022

# Compound: CC1=C(C(CC(=O)N1)C2=CC=C(C=C2)C(F)(F)F)C(=O)NC3=C(C=C4C(=C3)C=NN4)F
# Test: as above
# Method in brief: as §1
row,Target,log2 fold change
1,SPPL2B (UniProt Q8TCT7),0.049
2,STK4 (UniProt Q13043),0.023
3,SMG1 (UniProt Q96Q15),0.045
4,STK38L (UniProt Q9Y2H1),0.013
5,TGFBRAP1 (UniProt Q8WUH2),0.052
6,SLC9A6 isoform 2 (UniProt Q92581),0.021
7,SLC35A1 (UniProt P78382),0.059
8,TFR2 (UniProt Q9UP52),0.02
9,TERF2IP (UniProt Q9NYB0),0.007
10,SUGP1 (UniProt Q8IWZ8),0.011
11,SURF1 (UniProt Q15526),0.022
12,STARD7 (UniProt Q9NQZ5),-0.019
13,STEAP3 isoform 2 (UniProt Q658P3),0.019
14,ST6GAL1 (UniProt P15907),0.02
15,SPIRE1 (UniProt Q08AE8),-0.036
16,SLC27A1 (UniProt Q6PCB7),0.195
17,SPG21 (UniProt Q9NZD8),-0.062
18,SRP72 (UniProt O76094),-0.026
19,SLC38A7 (UniProt Q9NVC3),-0.009

row,Target,log2 fold change
1,SLK isoform 2 (UniProt Q9H2G2),-0.025
2,TIPRL (UniProt O75663),0.069
3,STX17 (UniProt P56962),0.062
4,STIM1 (UniProt Q13586),0.006
5,SLC30A10 (UniProt Q6XR72),0.035
6,STK25 (UniProt O00506),-0.015
7,SNUPN (UniProt O95149),-0.002
8,SLC7A6 (UniProt Q92536),0.025
9,SMAD9 (UniProt O15198),0.039
10,TJP2 isoform 7 (UniProt Q9UDY2),0.017
11,SLC30A7 (UniProt Q8NEW0),-0.058
12,STOM (UniProt P27105),0.014
13,STAT5B (UniProt P51692),-0.109
14,SPCS2 (UniProt Q15005),-0.033
15,SMAP2 (UniProt Q8WU79),-0.025
16,TIAL1 isoform 2 (UniProt Q01085),-0.02
17,STAT6 (UniProt P42226),0.125
18,SLC6A6 (UniProt P31641),-0.025
19,SRSF2 (UniProt Q01130),0.02

# Reference: the supplement of paper PMC10849652
